# Screens (PubChem)
# E coli growth-1 = E. coli V3065 growth inhibition, primary screen, counter-screen for AddAB inhibitor project, absorbance, OD600; actives 0.27% (n = 330,000); 18 h; AID 449728, 2010; inhibition, % at 11.9 µM;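 active = inhibition above the campaign's mean inhibition across all tested compounds plus 3 SD, cut at about 9.9% in these data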;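 note: uninfected addAB+ strain grown without phage in ampicillin broth; 0% = DMSO wells and 100% = ciprofloxacin 0.95 µg/ml wells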
# Tat transport = E. coli Tat export inhibitors, primary screen, MC4100, TorA-mCherry reporter, fluorescence, single point. inhibition, % at 10 µM. actives 0.036% (n = 340,000). AID 488895, 2010;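 active = mean replicate inhibition at least 50% and at least half of replicates individually reaching 50%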;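 note: exported cargo escapes ClpAP degradation while cytoplasmic cargo is degraded and loses fluorescence; 0% = median of neutral control wells and 100% = median of NaSCN control wells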
# phage Ecoli inh = growth loss of phage-infected E. coli, primary screen, RecBCD inhibitor project, absorbance, with phage, HTS. inhibition, % at 11.9 µM. AID 651602, 2012. actives 0.26% (n = 360,000); in the data active = inhibition above about 11%
# E coli growth-2 = E. coli growth inhibition, primary screen, OD600 | Escherichia coli growth, 23 h; stronger effect = lower value | OD600 absorbance (no concentration beside the values) | actives 0.21% (n = 330,000);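 active = OD600 absorbance below the run mean of sample wells minus 3.6 SD, in any replicate, cut at about 0.56 in these data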
# AddAB inh = growth inhibition of E. coli expressing H. pylori AddAB, primary screen, AddAB inhibitor project, absorbance | inhibition, % at 11.9 µM | AID 435030, 2010 | actives 0.29% (n = 330,000); in the data active = inhibition above about 12%;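 note: 0% = vehicle wells of infected cells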
# RecBCD conf = growth loss of phage-infected RecBCD+ E. coli, confirmation, RecBCD inhibitor project, absorbance, E. coli V66, T4 gene 2 phage; actives 45% (n = 890); shares compounds with phage Ecoli inh; inhibition, % at 11.9 µM; E. coli V66 + T4 2- phage, growth OD;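 active = mean inhibition over triplicates exceeding the hit threshold derived in the original primary screen, cut at about 11% in these data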
# Ecoli viability = E. coli viability inhibition, counter-screen for RecBCD inhibitor project, absorbance, high throughput. absorbance (OD) growth. actives 29% (n = 890). inhibition, % at 11.9 µM. shares compounds with phage Ecoli inh; in the data active = inhibition above about 20%;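 note: E. coli strain V66 grown with compound alone and no phage infection; 0% = bacteria with DMSO vehicle only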
# AddAB counter = growth loss of phage-infected AddAB-carrying E. coli, confirmation, counter-screen for RecBCD inhibitor project, absorbance, E. coli V3065, T4 phage; inhibition, % at 11.9 µM; E. coli expressing H. pylori AddAB + T4 phage, OD growth; gene 2 mutant T4, recBCD-deleted host; shares compounds with phage Ecoli inh; actives 45% (n = 890);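 active = mean inhibition above the solvent-only control wells' mean plus 3 SD, cut at about 22% in these data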;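 note: higher means less bacterial growth from phage killing when AddAB is blocked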
# * = called active by the depositor; nt = not tested or not shown. In the library only some 0.51% were active in any assay of this set; here they are far more common.
SMILES,E coli growth-1,Tat transport,phage Ecoli inh,E coli growth-2,AddAB inh,RecBCD conf,Ecoli viability,AddAB counter
CC1(C)OC2C(CO)OC(n3ccc(=O)[nH]c3=O)C2O1 (stereo not given),nt,nt,nt,0.632,nt,nt,nt,nt
COc1ccccc1NC(=S)NN=C(C)c1ccccn1,nt,8,17*,nt,nt,14*,14,20
O=C(Nc1ccc(Cl)cc1)c1cc2c(cc1O)[nH]c1ccccc12,10*,0,12*,0.17*,11,10,14,4
NC(=S)N/N=C/c1c(O)ccc2ccccc12,2,-4,1,nt,2,nt,nt,nt
COc1cccc(/C=N/NC(=O)c2cc(-c3cccn3C)n[nH]2)c1O,4,-6,12*,nt,4,6,9,20
Oc1ccccc1Nc1nc(NCc2ccco2)c2ccccc2n1,0,-2,3,nt,2,nt,nt,nt
O=c1[nH]nc(-c2ccc([N+](=O)[O-])o2)c(=O)[nH]1,nt,40,22*,0.52*,nt,16*,17,91*
Cc1cccc(/C=C/C(=O)c2cc(Br)ccc(=O)c2O)c1,6,-1,17*,0.67,8,6,7,5
Cc1ccccc1Cn1c(CN2CCN(C(=O)c3ccco3)CC2)nc2c1c(=O)n(C)c(=O)n2C,1,3,97*,0.76,-2,-4,-4,-2
CC(=O)NC(c1ccc(Cl)cc1Cl)c1ccc2cccnc2c1O (stereo not given),nt,-19,24*,nt,nt,17*,20*,21
CCOc1ccc(/C=C/C(=O)c2cc(Br)ccc(=O)c2O)cc1,9,1,16*,0.69,13*,7,10,3
CCN(CC)c1ccc(C(NC(=O)C(C)C)c2ccc3cccnc3c2O)cc1 (stereo not given),nt,nt,21*,nt,nt,8,9,16
Oc1c(C(Nc2cccc(C(F)(F)F)c2)c2ccncc2)ccc2cccnc12 (stereo not given),-9,4,1,0.65,-7,nt,nt,nt
C#CCOCCOCCOCCNc1nc(N2CCOCC2)nc(N2CCN(C(=O)CCCCCCCCCCNC(=O)C(C(C)CC)n3cc(CCCCCN)nn3)CC2)n1 (stereo not given),nt,nt,nt,0.651,nt,nt,nt,nt
Nc1nc(N)c2c(ccc3c2ccn3Cc2cccc([N+](=O)[O-])c2)n1,nt,nt,100.2*,nt,nt,102.9*,103.1*,102.5*
S=C1NCC(CC2CCCCC2)N1CC1CCCCC1 (stereo not given),nt,nt,nt,0.658,nt,nt,nt,nt
O=c1[nH]cnc2c1ncn2C1CCC(CO)O1 (stereo not given),nt,nt,87.4*,nt,nt,73.9*,90.3*,97.7*
O=C(N/N=C/c1cc(Cl)ccc1O)C(=O)Nc1ccccc1OC(F)(F)C(F)F,12*,-12,16*,nt,12,4,7,10
OCC1OC(n2cnc3c(=S)nc[nH]c32)CC1O (stereo not given),nt,6,18*,0.71,nt,1,-2,-2
Cc1cc2cc(CCNC(=O)c3cccs3)c(=O)[nH]c2cc1C,7,-9,14*,0.69,11,5,6,8
COC(=O)NN=Cc1ccc([N+](=O)[O-])s1,nt,nt,nt,0.623,nt,nt,nt,nt
Nc1ccc2c(c1)N1CCN=C1S2,3,-11,2,0.64,2,nt,nt,nt
CC(=NNC(=S)Nc1cccc(C)c1)c1ccccn1,nt,1,14*,nt,nt,16*,15,21
COC(=O)[C@@]12CCCN1C(c1ccc(-c3ccc(OC)cc3)cc1)C1C(=O)N(C)C(=O)C12 (stereo not given in full),nt,nt,nt,0.688,nt,nt,nt,nt
CCC(C)C(NC(=O)Nc1ccc(S(N)(=O)=O)cc1)C(=O)O (stereo not given),nt,nt,nt,0.72,nt,nt,nt,nt
SMILES,E coli growth-1,Tat transport,phage Ecoli inh,E coli growth-2,AddAB inh,RecBCD conf,Ecoli viability,AddAB counter
Cc1[nH]nc(-c2cccnc2)c1N=NN(C)C,nt,142*,99*,nt,nt,103*,104*,102*
CC1OC2CC(=O)OC2C2=C1C(=O)c1c(O)cccc1C2=O (stereo not given),nt,nt,14*,nt,nt,8,3,20
CCC1=C(OC(=O)N(CC)CC)N2C(=O)OC(=NCc3ccccc3)[C@]2(C)C2C1=CCC1C(=O)N(CC(=O)OC)C(=O)C12 (stereo not given in full),nt,nt,nt,0.71,nt,nt,nt,nt
Cc1cc(Nc2ccccc2Cl)c2ccccc2n1,2,-5,15*,0.63,1,0,-1,9
NC(=S)NN=Cc1nccc2c(N)cccc12,nt,nt,23*,nt,nt,32*,39*,35*
CCN(C(C)=O)c1cnc(C=NNC(N)=S)c2ccccc12,nt,-19,20*,nt,nt,15*,17,32*
O=C(C=Cc1ccccc1)c1cc(Br)ccc1O,nt,1,2,0.64,nt,nt,nt,nt
COc1ccc(C2CC(=O)C=C(C#CC(C)(C)C)C2)cc1 (stereo not given),nt,nt,nt,0.64,nt,nt,nt,nt
O=S(=O)(c1ccccc1)[C@@]1(c2ccc(Br)cc2)CC2ON=C(c3ccccc3)C2C1 (stereo not given in full),nt,nt,nt,0.726,nt,nt,nt,nt
Cc1c(C(C)CCCO)oc(=O)c2c1Oc1c(C)c(C(C)CC(C)O)oc(=O)c1C2 (stereo not given),nt,nt,nt,0.686,nt,nt,nt,nt
O=C(NNC(=O)c1ccc2c(c1)OCO2)NC12CC3CC(CC(C3)C1)C2,6,4,13*,0.69,9,3,2,3
CCc1ccc(/C=C/C(=O)c2cc(Br)ccc(=O)c2O)cc1,3,-5,14*,0.69,3,10,12,-1
O=[N+]([O-])c1ccc(O)c2cccnc12,0,-13,3,0.63,-3,nt,nt,nt
O=C1c2ccccc2C(=O)c2c(O)c(O)cc(O)c21,15*,-3,12*,0.66,11,6,9,8
CCCC(=O)Nc1cc(=O)n(C)c(=O)n1C,1,4,53*,0.67,2,1,1,0
CC1CN=C(N(C)C)N1CCc1ccc(F)cc1 (stereo not given),nt,nt,nt,0.669,nt,nt,nt,nt
CCC1OC(=O)C(C)C(OC2C[C@@](C)(OC)C(O)C(C)O2)C(C)C(O[C@@H]2OC(C)CC(N(C)C)C2O)[C@](C)(O)CC(C)C(=NOCOCCOC)C(C)C(O)[C@]1(C)O (stereo not given in full),10.0*,7,12*,nt,9,5,5,4
O=C(C1=CC(c2csc3ccccc23)CC(OCCCCO)O1)N1CCOCC1 (stereo not given),nt,nt,nt,0.667,nt,nt,nt,nt
CCSc1nnc(NC(=O)c2cnccn2)s1,0,nt,nt,0.72,1,nt,nt,nt
CC1CC[C@@]2(O1)OC(CCO)CC(O)C2O (stereo not given in full),nt,nt,nt,0.652,nt,nt,nt,nt
CC(CC(C)C)=NNC(=O)Nc1ccccc1,nt,nt,nt,0.7,nt,nt,nt,nt
